Records with an inconclusive call do not appear. Active and inactive are the calls of the source. Calls follow the shape of the dose curve; as a rule, active = well fitted curve in the direction sought with a large enough effect; inconclusive = small, poorly fitted or top-dose-only effect, or another doubt; inactive = no such curve, though single readings can be large; an effect the other way counts as inactive or inconclusive.
What was measured:
[1] = qHTS to identify inhibitors of the type 1 interferon - major histocompatibility complex class I in skeletal muscle: primary screen against the NCATS Pharmaceutical Collection (AID 1347407);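 also: luminescence of HiBiT knocked into endogenous HLA-B as interferon-induced MHC class I level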
Summary of the method: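 Cells were seeded with 4 ng/ml IFN-beta, incubated 1 h, then dosed with compounds over eight 1:5 steps up to 46 uM final. After 24 h at 37 C, HiBiT lytic reagent was added and luminescence read after 10 min lysis in the dark.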

[2] = molecular target: Protein phosphatase 1D (Homo sapiens) (UniProt O15297); test: RapidFire Mass Spectrometry qHTS Assay for Modulators of WT P53-Induced Phosphatase 1 (WIP1) (AID 1347424);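 also: amount of dephosphorylated VEPPL-S-QETFS peptide product formed by WIP1; series mostly up to about 63 µM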
Chain of Protein phosphatase 1D (Homo sapiens) (O15297 whole entry, looked up): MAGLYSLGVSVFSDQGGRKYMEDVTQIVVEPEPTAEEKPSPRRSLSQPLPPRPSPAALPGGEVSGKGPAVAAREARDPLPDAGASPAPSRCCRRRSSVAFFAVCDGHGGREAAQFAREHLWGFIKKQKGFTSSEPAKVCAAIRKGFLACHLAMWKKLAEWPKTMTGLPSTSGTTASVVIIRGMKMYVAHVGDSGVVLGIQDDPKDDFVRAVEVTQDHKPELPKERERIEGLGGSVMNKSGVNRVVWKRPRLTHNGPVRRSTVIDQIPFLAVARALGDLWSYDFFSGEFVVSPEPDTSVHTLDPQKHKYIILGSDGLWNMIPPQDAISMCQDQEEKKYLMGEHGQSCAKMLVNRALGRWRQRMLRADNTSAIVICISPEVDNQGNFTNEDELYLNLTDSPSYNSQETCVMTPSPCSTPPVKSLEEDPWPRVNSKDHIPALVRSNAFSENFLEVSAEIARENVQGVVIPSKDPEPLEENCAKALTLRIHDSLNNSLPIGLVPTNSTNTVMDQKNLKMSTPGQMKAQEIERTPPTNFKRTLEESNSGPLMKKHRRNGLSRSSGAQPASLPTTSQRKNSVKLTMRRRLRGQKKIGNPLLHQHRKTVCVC
Summary of the method: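 RapidFire mass spectrometry measured dephosphorylated peptide after 5 min room-temperature reaction of 2 uM VEPPL-pS-QETFS with 10 nM WIP1 (50 mM Tris-HCl pH 7.5, 30 mM MgCl2, 0.1 mM EGTA, BSA), following 1 hr compound preincubation; 1 uM isotope-labelled product standard.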

[3] = molecular target: Protein phosphatase 1D (Homo sapiens) (UniProt O15297); test: Rhodamine-PBP qHTS Assay for Modulators of WT P53-Induced Phosphatase 1 (WIP1) (AID 1347425)
Summary of the method: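 WIP1 (5 nM final) was preincubated with compound for 1 hour at room temperature. It then dephosphorylated 10 uM VEPPL-pS-QETFS peptide in Tris-HCl pH 7.5 with 30 mM MgCl2. Released Pi was detected by 10 uM Rh-PBP fluorescence (ex 525/em 598 nm) read at 1-min intervals for 11 min, as delta f1 - f0.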

Measured: Potency

O=c1[nH]c(=O)n([C@H]2O[C@H](CO)[C@@H](O)[C@@H]2O)cc1/C=C\Br
inactive: all assays above

CCCCN(CCN(CCCC)C(=O)N1CCOCC1)C(=O)N1CCOCC1
inactive: all assays above

CO[C@@H]1[C@@H](O[C@@H]2O[C@H](C)[C@@H](O[C@H]3C[C@@](C)(O)[C@@H](O)[C@H](C)O3)[C@H](N(C)C)[C@H]2O)[C@@H](CC=O)C[C@@H](C)[C@@H](O[C@@H]2CC[C@H](N(C)C)[C@@H](C)O2)/C=C/C=C/C[C@@H](C)OC(=O)C[C@H]1OC(C)=O
inactive: all assays above

COCCOCC(OC)OC
inactive: all assays above

CCOC(=O)C(O)c1ccccc1 (stereo unspecified)
inactive: all assays above

CCOC(=O)Oc1ccc(CCNC(=O)[C@H](CCSC)NC(C)=O)cc1OC(=O)OCC
inactive: all assays above

CC1CCCCN1CCCOC(=O)c1ccc(OC2CCCCC2)cc1 (stereo unspecified)
inactive: all assays above

CCCCC(O)/C=C(C)/C=C/C=C/C(=O)N1CCCC1=O (stereo unspecified)
inactive: all assays above

Cc1ccccc1C(=O)N1CC/C(=N\OS(=O)(=O)O)c2ccc(Cl)cc21
inactive: all assays above

Fc1ccc(C(c2ccc(F)cc2)N2CCNCC2)cc1
inactive: all assays above

COc1cc(C(=O)NC2CCCNC2)cc(OC)c1OC (stereo unspecified)
inactive: all assays above

CCN1CCCC1CN (stereo unspecified)
inactive: all assays above

Nc1ccc(C(=O)N2CC3CC(CN(Cc4ccccc4)C3)C2)cc1
inactive: all assays above

CO/N=C(/C(=O)N[C@@H]1C(=O)N2C(C(=O)[O-])=C(C[n+]3ccn4ncccc43)CS[C@H]12)c1nsc(N)n1
inactive: all assays above

CC(=O)/C=C/C=C1/C2CCC(C2)C1(C)C (stereo unspecified)
inactive: all assays above

CC(=O)OC/C=C(C)/C=C/C=C(C)/C=C/C1=C(C)CCCC1(C)C
inactive: all assays above

C[N+]1(CC2COC(c3ccccc3)(c3ccccc3)O2)CCCCC1 (stereo unspecified)
inactive: all assays above

COc1cc(NS(=O)(=O)c2ccc(N)cc2)nc(C)n1
inactive: all assays above

CCOc1ccc(NS(=O)(=O)c2ccc(N)cc2)nn1
inactive: all assays above

COc1ccc([C@@H]2Sc3ccccc3NC(=O)[C@@H]2O)cc1
inactive: all assays above

Nc1c2ccccc2nc2ccccc12
inactive: all assays above

CC(C(=O)O)c1ccc(/C=C2\CCCCC2=O)cc1 (stereo unspecified)
inactive: all assays above

O=C(O)/C=C(\CC(=O)O)C(=O)O
inactive: all assays above

Cc1cc(C(C)(C)C)c(O)c(C(C)(C)C)c1
inactive: all assays above

O=[N+]([O-])c1ccc(O)c2ncccc12
inactive: all assays above

C[C@H](CN1CCCC1)C(=O)c1ccc(C(F)(F)F)cc1
inactive: all assays above

Cc1c(N)cccc1C(F)(F)F
inactive: all assays above

O=C(O)CCC(=O)OC[C@@H](NC(=O)C(Cl)Cl)[C@H](O)c1ccc([N+](=O)[O-])cc1
inactive: all assays above

CC(=O)c1ccc(O)c(C(N)=O)c1
inactive: all assays above

CCCCCC[C@@H](CCC)C(=O)O
inactive: all assays above

CC(C)(C)C(=O)OCOC(=O)C1N2C(=O)CC2S(=O)(=O)C1(C)C (stereo unspecified)
inactive: all assays above

O=C(O)C1CCC1
inactive: all assays above

O=C(CCCl)NCCc1ccccc1
inactive: all assays above

CCOC(=O)NNc1nncc2ccccc12
inactive: all assays above

CC(C)OC(=O)c1cc2c(OCC(O)CNC(C)(C)C)cccc2[nH]1 (stereo unspecified)
inactive: all assays above

COc1ccccc1N1CCN(CC(O)COc2cc(OC)c(OC)c(OC)c2)CC1 (stereo unspecified)
inactive: all assays above

CC(C)(C)c1ccc(C(=O)CCCCl)cc1
inactive: all assays above

CC(=O)O[C@H]1CC[C@@]2(C)C(=CC[C@@H]3[C@@H]2CC[C@]2(C)C(C(C)=O)=CC[C@@H]32)C1
inactive: all assays above

CC(=O)Nc1ccc(S(=O)(=O)Nc2cc(C)on2)cc1
inactive: all assays above

COC(=O)/C=C\C(=O)OC
inactive: all assays above

N#Cc1cc(NC(=O)C(=O)O)c(Cl)c(NC(=O)C(=O)O)c1
inactive: all assays above

C/C(=N/NC(=O)c1ccncc1)C(=O)O
inactive: all assays above

— PubChem BioAssay (NCATS)
